Results from PubChem BioAssay (Tox21).
Unmarked numbers belong to inactive results. Records with an inconclusive call do not appear. Entries that show only a call come without a potency. Activity calls are given as the source filed them. Unless noted, calls follow the shape of the dose curve; as a rule, active = well fitted curve in the direction sought with a large enough effect in the repeat runs; inconclusive = weak or mixed curves; inactive = no such curve, though single readings can be large; an effect the other way counts as inactive or inconclusive.

Columns and labels:
[1] = Caspase-3/7 induction in HepG2 cells by small molecules, qHTS assay (AID 1346978); also: nearly all actives have a fitted effect of over 15% in size
Method in brief: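 Caspase-3/7 induction was measured by Caspase-Glo 3/7 luminescence (30 min, room temperature) after a 17 hr compound exposure of wild-type HepG2 cells seeded at 2,000 per well and pre-incubated 5 hr.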

[2] = Caspase-3/7 induction in CHO-K1 cells by small molecules, qHTS cell viability counter screen (AID 1346979); also: nearly all actives have a fitted effect of over 35% in size
Method in brief: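 Viability readout by fluorescence (CellTiter-Fluor) on wild-type CHO-K1 cells exposed for 16hr at 37C and 5% CO2 to compounds delivered in DMSO; reagent incubated 1hr before reading.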

[3] = Caspase-3/7 induction in CHO-K1 cells by small molecules, qHTS assay (AID 1346980); also: nearly all actives have a fitted effect of over 15% in size
Method in brief: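 Luminescent Caspase-Glo 3/7 read (30min, room temperature) quantified apoptosis induction. Cells were wild-type CHO-K1, treated with compound for 17hr at 37 C and 5% CO2.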

[4] = Caspase-3/7 induction in HepG2 cells by small molecules, qHTS cell viability counter screen (AID 1346981); also: series mostly up to about 92 µM; nearly all actives have a fitted effect of over 30% in size
Method in brief: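 Wild-type HepG2 cells (2,000/well) were allowed to settle for 5 hr at 37 C, 5% CO2, then dosed with compounds in DMSO by pin transfer. After 16 hr at 37 C, CellTiter-Fluor was added and fluorescence read 1 hr later.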

[5] = molecular target: Nuclear receptor subfamily 1 group I member 2 (Homo sapiens) (UniProt O75469); test: Human pregnane X receptor (PXR) small molecule agonists, qHTS assay (AID 1346982); also: nearly all actives have a fitted effect of over 35% in size; also: potency is read from the fitted curve at half-maximal effect
Method in brief: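 PXR-Luc HepG2 cells (CYP3A4 promoter-driven luciferase) were seeded in medium with 5% charcoal-stripped FBS, left 5 hr at 37 C, then exposed to compounds in DMSO for 24 hr. Luminescence was read after ONE-Glo addition.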

[6] = molecular target: Acetylcholinesterase (Homo sapiens) (UniProt P22303); test: Acetylcholinesterase (AChE) small molecule antagonists: colormetric cell-based qHTS assay (AID 1347395; calls by dose curve; also: nearly all actives have a fitted effect of over 30% in size; also: potency is read from the fitted curve at half-maximal effect)
Method in brief: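 Homogeneous whole-cell format. SH-SY5Y cells seeded overnight, dosed with compound (30 min, 37 C, 5% CO2), then given DTNB/acetylthiocholine cocktail for 90 min at 37 C; colorimetric signal.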

[7] = molecular target: Acetylcholinesterase (Homo sapiens) (UniProt P22303); test: Acetylcholinesterase (AChE) small molecule antagonists: enzyme-based qHTS assay (AID 1347397; calls by dose curve; also: nearly all actives have a fitted effect of over 55% in size); details: Potency: AChE enzyme activity inhibition; outcome: AChE enzyme activity inhibition
Method in brief: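 Absorbance-based detection of thiocholine with DTNB served as the read-out. Recombinant human AChE was exposed to compound for 30 min at RT before a 10 min RT incubation with acetylthiocholine.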

[8] = molecular target: Acetylcholinesterase (Homo sapiens) (UniProt P22303); test: Acetylcholinesterase (AChE) small molecule antagonists: fluorescence cell-based qHTS assay (AID 1347398; calls by dose curve; also: nearly all actives have a fitted effect of over 50% in size); details: Potency: AChE activity; outcome: AChE activity
Method in brief: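 Fluorimetric cell-based assay: intact SH-SY5Y cells, 30 min compound preincubation at 37 C, acetylthiocholine substrate with thiol probe Thiolite Green, 40 min RT development, fluorescence 490/520 nm.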

[9] = molecular target: Acetylcholinesterase (Homo sapiens) (UniProt P22303); test: Acetylcholinesterase (AChE) small molecule antagonists: enzyme-based qHTS assay with human liver microsomes (AID 1347399; calls by dose curve; also: nearly all actives have a fitted effect of over 60% in size); details: Potency: qHTS inhibition; outcome: qHTS inhibition
Method in brief: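 Recombinant human AChE (50 mU/mL in the enzyme mix) and human liver microsomes (0.25 mg/mL final) were preincubated with compound and NADPH (0.25 mg/mL final) for 30 min at 37 C. Acetylthiocholine/DTNB was then added; thiocholine was read colorimetrically after 10 min at room temperature.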

[10] = molecular target: Cytochrome P450 2D6 (Homo sapiens) (UniProt P10635); test: Cytochrome P450 Family 2 Subfamily D Member 6 (CYP2D6) small molecule antagonists: luciferase reporter qHTS assay (AID 1671196); also: nearly all actives have a fitted effect of over 50% in size; also: potency is read from the fitted curve at half-maximal effect
Method in brief: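 CYP2D6 enzyme–substrate mix was held with compound for 10 min at room temperature, then NADPH regeneration solution was added and the reaction ran 1 h at room temperature. Luciferin product was detected by luminescence after 20 min with detection reagent.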

[11] = molecular target: Cytochrome P450 2C19 (Homo sapiens) (UniProt P33261); test: Cytochrome P450 Family 2 Subfamily C Member 19 (CYP2C19) small molecule antagonists: luciferase reporter qHTS assay (AID 1671197); also: nearly all actives have a fitted effect of over 65% in size; also: potency is read from the fitted curve at half-maximal effect
Method in brief: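 Relative luminescence units recorded 20 min after the detection reagent stopped a 1 h, 37C CYP2C19 reaction on proluciferin substrate, which was started by NADPH regeneration following 10 min room-temperature compound preincubation; ketoconazole positive control.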

[12] = molecular target: Cytochrome P450 1A2 (Homo sapiens) (UniProt P05177); test: Cytochrome P450 Family 1 Subfamily A Member 2 (CYP1A2) small molecule antagonists: luciferase reporter qHTS assay (AID 1671199); also: nearly all actives have a fitted effect of over 50% in size; also: potency is read from the fitted curve at half-maximal effect
Method in brief: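 Human CYP1A2 activity measured with a P450-Glo proluciferin substrate; compounds in DMSO preincubated 10 min at room temperature with enzyme-substrate mix, then NADPH regeneration system added for 1 h. Luciferin detection reagent, 20 min, luminescence read.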

[13] = molecular target: Cytochrome P450 3A4 (Homo sapiens) (UniProt P08684); test: Cytochrome P450 Family 3 Subfamily A Member 4 (CYP3A4) small molecule antagonists: luciferase reporter qHTS assay (AID 1671201); also: nearly all actives have a fitted effect of over 50% in size; also: potency is read from the fitted curve at half-maximal effect
Method in brief: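 Relative luminescence units after 20 min with luciferin detection reagent served as read-out. Beforehand, CYP3A4 turned over a proluciferin substrate for 1 h at room temperature with NADPH regeneration, following 10 min compound preincubation.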

[14] = molecular target: Cytochrome P450 2C9 (Homo sapiens) (UniProt P11712); test: Cytochrome P450 Family 2 Subfamily C Member 9 (CYP2C9) small molecule antagonists: luciferase reporter qHTS assay (AID 1671198); also: nearly all actives have a fitted effect of over 50% in size; also: potency is read from the fitted curve at half-maximal effect
Method in brief: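 Enzyme-substrate mix preincubated with compound 10 min at room temperature; reaction started with NADPH regeneration solution, 1 h 37C. Luminescent luciferin product read after 20 min detection reagent.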

[15] = molecular target: Voltage-gated inwardly rectifying potassium channel KCNH2 (Homo sapiens) (UniProt Q12809); test: Human Ether-a-go-go-Related Gene (hERG) channel small molecule antagonists: fluorescence cell-based qHTS assay (AID 1671200)
Method in brief: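 Thallium served as the potassium surrogate; its influx into dye-loaded U2OS cells carrying the channel was measured by fluorescence over 2 min.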

Sequence of Cytochrome P450 2C19 (Homo sapiens) (P33261 whole entry, looked up): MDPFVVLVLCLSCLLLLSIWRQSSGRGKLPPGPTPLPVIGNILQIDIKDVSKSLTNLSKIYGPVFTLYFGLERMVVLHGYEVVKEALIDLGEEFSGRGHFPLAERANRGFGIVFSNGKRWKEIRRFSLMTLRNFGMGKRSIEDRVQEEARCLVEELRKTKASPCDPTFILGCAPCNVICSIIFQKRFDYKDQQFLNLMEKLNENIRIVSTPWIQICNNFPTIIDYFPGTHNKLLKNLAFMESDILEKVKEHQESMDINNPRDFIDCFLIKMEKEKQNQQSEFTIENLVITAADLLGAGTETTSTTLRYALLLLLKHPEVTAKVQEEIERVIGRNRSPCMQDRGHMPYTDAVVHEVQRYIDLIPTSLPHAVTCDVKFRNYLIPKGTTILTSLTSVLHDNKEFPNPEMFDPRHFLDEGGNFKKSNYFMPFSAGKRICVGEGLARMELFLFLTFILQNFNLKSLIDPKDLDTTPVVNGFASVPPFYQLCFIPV
Sequence of Nuclear receptor subfamily 1 group I member 2 (Homo sapiens) (O75469 whole entry, looked up): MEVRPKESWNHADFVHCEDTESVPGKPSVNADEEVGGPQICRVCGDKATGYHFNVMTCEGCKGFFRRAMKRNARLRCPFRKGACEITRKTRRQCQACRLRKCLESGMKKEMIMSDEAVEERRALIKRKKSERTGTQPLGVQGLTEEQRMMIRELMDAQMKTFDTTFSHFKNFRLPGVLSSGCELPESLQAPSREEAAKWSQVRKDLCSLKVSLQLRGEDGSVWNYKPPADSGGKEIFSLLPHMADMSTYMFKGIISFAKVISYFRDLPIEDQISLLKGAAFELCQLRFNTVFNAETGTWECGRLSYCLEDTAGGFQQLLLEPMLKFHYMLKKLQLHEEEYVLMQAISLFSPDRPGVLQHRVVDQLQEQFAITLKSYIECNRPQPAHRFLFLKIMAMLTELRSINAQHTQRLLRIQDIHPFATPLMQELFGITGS
Sequence of Cytochrome P450 2D6 (Homo sapiens) (P10635 whole entry, looked up): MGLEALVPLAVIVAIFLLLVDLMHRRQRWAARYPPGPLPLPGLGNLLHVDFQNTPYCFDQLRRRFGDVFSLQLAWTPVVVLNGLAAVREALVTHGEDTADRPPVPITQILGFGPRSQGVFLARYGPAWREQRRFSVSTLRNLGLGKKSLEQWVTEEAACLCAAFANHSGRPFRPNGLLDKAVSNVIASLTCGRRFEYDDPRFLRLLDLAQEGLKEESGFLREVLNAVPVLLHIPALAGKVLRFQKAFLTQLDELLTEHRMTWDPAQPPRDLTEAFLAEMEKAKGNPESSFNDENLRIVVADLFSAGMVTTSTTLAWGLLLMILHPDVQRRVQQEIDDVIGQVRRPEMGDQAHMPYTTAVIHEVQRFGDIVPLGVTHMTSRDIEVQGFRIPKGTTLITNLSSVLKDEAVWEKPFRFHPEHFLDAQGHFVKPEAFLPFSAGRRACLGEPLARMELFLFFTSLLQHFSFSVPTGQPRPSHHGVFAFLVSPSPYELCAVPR
Sequence of Cytochrome P450 2C9 (Homo sapiens) (P11712 whole entry, looked up): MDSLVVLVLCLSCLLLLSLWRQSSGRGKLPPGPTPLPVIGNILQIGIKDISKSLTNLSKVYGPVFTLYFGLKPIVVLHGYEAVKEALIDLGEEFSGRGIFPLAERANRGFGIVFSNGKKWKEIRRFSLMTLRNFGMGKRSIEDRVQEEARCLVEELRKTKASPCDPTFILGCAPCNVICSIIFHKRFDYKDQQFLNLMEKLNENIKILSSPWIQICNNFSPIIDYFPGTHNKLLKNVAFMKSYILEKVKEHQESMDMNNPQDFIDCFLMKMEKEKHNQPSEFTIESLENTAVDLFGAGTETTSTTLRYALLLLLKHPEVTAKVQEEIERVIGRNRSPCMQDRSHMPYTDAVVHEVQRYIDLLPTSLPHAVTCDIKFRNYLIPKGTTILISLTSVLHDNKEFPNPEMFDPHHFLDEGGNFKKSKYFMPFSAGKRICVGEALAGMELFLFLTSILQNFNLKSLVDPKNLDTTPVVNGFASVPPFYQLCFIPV
Sequence of Cytochrome P450 1A2 (Homo sapiens) (P05177 whole entry, looked up): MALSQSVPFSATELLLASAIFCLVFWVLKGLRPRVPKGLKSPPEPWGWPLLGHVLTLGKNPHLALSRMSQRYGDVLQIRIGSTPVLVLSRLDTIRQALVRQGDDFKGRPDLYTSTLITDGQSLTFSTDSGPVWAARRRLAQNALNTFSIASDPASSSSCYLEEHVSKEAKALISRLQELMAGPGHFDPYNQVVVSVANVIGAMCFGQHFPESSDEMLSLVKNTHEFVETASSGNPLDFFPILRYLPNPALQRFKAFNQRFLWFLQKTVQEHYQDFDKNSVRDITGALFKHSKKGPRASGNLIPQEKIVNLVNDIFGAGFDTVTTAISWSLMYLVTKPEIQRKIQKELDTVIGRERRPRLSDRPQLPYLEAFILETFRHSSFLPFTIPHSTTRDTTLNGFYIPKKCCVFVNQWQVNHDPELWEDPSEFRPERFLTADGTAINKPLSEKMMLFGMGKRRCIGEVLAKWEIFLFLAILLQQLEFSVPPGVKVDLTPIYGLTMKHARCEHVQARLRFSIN
Sequence of Acetylcholinesterase (Homo sapiens) (P22303 whole entry, looked up): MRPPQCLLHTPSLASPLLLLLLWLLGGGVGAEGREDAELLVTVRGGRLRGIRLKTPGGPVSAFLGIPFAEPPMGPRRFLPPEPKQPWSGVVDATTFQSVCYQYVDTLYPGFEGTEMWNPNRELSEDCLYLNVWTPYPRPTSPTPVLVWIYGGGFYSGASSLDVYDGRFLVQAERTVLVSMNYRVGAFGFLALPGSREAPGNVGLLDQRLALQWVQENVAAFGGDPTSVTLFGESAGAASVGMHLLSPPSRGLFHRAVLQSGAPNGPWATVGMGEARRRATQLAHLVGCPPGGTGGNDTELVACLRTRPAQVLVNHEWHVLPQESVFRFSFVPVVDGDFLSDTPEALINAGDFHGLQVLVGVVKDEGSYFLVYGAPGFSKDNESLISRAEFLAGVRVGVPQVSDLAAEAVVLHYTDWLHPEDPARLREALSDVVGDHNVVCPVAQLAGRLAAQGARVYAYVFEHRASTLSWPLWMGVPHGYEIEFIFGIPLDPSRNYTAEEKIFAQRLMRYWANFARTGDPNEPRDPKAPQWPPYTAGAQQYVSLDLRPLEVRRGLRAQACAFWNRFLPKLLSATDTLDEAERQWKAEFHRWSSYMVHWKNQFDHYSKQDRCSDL
Sequence of Cytochrome P450 3A4 (Homo sapiens) (P08684 whole entry, looked up): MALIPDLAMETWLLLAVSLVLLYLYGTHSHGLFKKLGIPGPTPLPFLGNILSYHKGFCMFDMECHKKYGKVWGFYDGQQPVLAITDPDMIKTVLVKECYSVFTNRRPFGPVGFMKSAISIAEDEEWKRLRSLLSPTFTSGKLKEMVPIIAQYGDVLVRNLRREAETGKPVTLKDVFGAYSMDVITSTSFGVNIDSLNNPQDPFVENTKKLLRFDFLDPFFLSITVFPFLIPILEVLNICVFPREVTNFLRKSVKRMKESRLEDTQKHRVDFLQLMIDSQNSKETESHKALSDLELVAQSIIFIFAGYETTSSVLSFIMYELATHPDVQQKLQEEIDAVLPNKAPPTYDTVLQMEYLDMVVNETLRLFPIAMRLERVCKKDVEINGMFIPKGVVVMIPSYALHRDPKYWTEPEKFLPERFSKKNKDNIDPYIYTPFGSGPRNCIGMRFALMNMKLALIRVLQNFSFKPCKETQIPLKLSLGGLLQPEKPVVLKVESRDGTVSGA
Sequence of Voltage-gated inwardly rectifying potassium channel KCNH2 (Homo sapiens) (Q12809 whole entry, looked up): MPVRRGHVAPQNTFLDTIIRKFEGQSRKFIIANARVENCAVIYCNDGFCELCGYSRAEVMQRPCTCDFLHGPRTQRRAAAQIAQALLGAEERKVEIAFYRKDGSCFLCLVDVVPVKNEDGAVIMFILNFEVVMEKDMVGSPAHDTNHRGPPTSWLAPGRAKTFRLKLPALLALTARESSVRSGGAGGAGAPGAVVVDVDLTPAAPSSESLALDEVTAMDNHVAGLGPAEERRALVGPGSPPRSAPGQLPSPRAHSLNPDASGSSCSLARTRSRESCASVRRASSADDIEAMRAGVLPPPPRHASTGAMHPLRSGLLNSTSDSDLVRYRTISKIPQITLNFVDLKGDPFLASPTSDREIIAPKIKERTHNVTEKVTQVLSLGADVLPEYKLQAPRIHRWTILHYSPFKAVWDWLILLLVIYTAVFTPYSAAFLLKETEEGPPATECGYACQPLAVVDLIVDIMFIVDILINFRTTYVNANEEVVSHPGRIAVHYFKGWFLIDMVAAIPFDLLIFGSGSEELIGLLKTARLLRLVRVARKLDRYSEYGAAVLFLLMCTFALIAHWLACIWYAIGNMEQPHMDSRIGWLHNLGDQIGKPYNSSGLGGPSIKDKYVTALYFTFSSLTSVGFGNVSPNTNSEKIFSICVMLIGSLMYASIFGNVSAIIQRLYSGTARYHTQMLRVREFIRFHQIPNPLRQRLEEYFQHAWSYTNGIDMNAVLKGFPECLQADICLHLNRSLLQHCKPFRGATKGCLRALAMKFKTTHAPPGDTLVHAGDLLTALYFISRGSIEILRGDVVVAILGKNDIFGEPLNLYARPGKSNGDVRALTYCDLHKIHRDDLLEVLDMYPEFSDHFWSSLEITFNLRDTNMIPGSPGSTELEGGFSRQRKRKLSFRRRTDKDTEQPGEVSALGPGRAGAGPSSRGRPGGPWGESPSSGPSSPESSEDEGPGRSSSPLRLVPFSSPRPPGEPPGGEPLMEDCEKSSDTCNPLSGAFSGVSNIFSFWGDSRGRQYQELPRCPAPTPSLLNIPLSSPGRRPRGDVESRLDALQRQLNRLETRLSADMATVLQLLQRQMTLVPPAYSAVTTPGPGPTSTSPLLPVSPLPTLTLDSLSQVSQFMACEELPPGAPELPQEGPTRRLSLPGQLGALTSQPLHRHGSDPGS

Row | SMILES | outcome [1] | Potency [2] | outcome [3] | Potency [4] | Potency [5] | Potency [6] | Potency [7] | Potency [8] | Potency [9] | Potency [10] | Potency [11] | Potency [12] | Potency [13] | Potency [14] | Potency [15]
1 | CCCOc1nn(C(=O)NS(=O)(=O)c2ccccc2C(=O)OC)c(=O)n1C | inactive | inactive | inactive | inactive | inactive | inactive | inactive | inactive | inactive | inactive | inactive | inactive | inactive |  | 
2 | ClCCCCl | inactive | inactive | inactive | inactive | inactive | inactive | inactive | inactive | inactive | inactive |  |  | inactive | inactive | inactive
3 | CCCCCCCCBr | inactive | inactive | inactive | inactive | inactive | inactive | inactive | inactive | inactive | inactive |  |  | inactive | inactive | 
4 | CCN1CCCC1CNC(=O)C(O)(c1ccccc1)c1ccccc1 (stereo not given) | inactive | inactive | inactive | inactive | inactive | inactive | inactive | inactive | inactive | 4.9 µM (active) | inactive |  | 4.9 µM (active) | inactive | 
5 | CC(C)[C@]12CC(=O)[C@H](C)[C@H]1C2 | inactive | inactive | inactive | inactive | inactive | inactive |  | inactive | inactive | inactive | inactive |  | inactive | inactive | inactive
6 | CN1COCN(Cc2cnc(Cl)s2)/C1=N\[N+](=O)[O-] | inactive | inactive | inactive | inactive | inactive | inactive | inactive | inactive | inactive | inactive | inactive |  | inactive |  | inactive
7 | CC(C)NCC(O)c1ccc([N+](=O)[O-])cc1 (stereo not given) | inactive | inactive | inactive | inactive | inactive | inactive | inactive | inactive | inactive | 27.5 µM (active) | inactive |  | inactive | inactive | 
8 | O=C(Cl)C(Cl)(Cl)Cl | inactive | inactive | inactive | inactive | 43.5 µM (active) | inactive | inactive | inactive | inactive |  | inactive | inactive | inactive | inactive | inactive
9 | CCCCOC(C)=O | inactive | inactive | inactive | inactive | inactive | inactive |  | inactive | inactive | inactive | inactive |  | inactive | inactive | inactive
10 | CC1N=C(N)OC1c1ccccc1 (stereo not given) | inactive | inactive | inactive | inactive | inactive | inactive | inactive | inactive | inactive | 9.81 µM (active) | inactive |  | inactive | inactive | inactive
11 | OCC(Cl)CCl (stereo not given) | inactive | inactive | inactive | inactive | inactive | inactive | inactive | inactive | inactive | inactive | 70.1 µM (active) | 39.4 µM (active) | inactive |  | inactive
12 | O=C(O)CBr | inactive | inactive | inactive | inactive | inactive | inactive |  | inactive | inactive | inactive | inactive | inactive | inactive | inactive | inactive
13 | CCCN1CCC[C@@H]2Cc3[nH]ncc3C[C@H]21 | inactive | inactive | inactive | inactive | inactive | 27.5 µM (active) | inactive |  | inactive | 30.9 µM (active) | inactive |  | inactive | inactive | inactive
14 | CC(C)N(Cc1ccccc1)C(=O)C(C)(C)C | inactive | inactive | inactive | inactive | inactive | inactive | inactive | inactive | inactive | inactive | 20 µM (active) |  | inactive | 35.6 µM (active) | inactive
15 | O=C(Cl)c1ccccc1 | inactive | inactive | inactive | inactive | inactive | inactive | inactive | inactive | inactive | inactive | 41.1 µM (active) |  | inactive |  | inactive
16 | O=C(Cl)OCc1ccccc1 | inactive | inactive | inactive | inactive | inactive | inactive | inactive | inactive | inactive | inactive |  |  | inactive | inactive | inactive
17 | O=C1CC(=O)NC(=O)N1 | inactive | inactive | inactive | inactive | inactive | inactive | inactive | inactive | inactive |  | inactive | inactive | inactive | inactive | inactive
18 | CCOP(=S)(OCC)Oc1ccc(Cl)cc1Cl | inactive | inactive | inactive | inactive | inactive | inactive | inactive |  | inactive | inactive | 0.399 µM (active) | 2.83 µM (active) | 2.83 µM (active) | 3.56 µM (active) | inactive
